Source: PubChem BioAssay (NCI)
This is part of a sample that, as a whole, favours compounds with a hit. Of some 79,000 tested, about 15% had one in any assay. Unmarked numbers belong to inactive results. The source made the active and inactive calls. Rule as the data show it: active = growth inhibition above about 70%; inactive = the rest.

Columns and labels:
[1] = NCI Yeast Anticancer Drug Screen. Data for the rad50 strain (AID 155);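 also: 0% = growth of vehicle-only cultures of the same strain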; conditions: S. cerevisiae rad50 strain growth inhibition, hits give high values
How it was run: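 Vehicle-treated cultures provide the reference for the growth inhibition reported for compound-exposed, repair-deficient yeast.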

[2] = NCI Yeast Anticancer Drug Screen. Data for the mec2-1 strain (AID 157); conditions: S. cerevisiae mec2-1 strain, hits give high values
How it was run: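 Mutant yeast (mec2-1) grown with compound; growth inhibition relative to vehicle control reported.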

[3] = NCI Yeast Anticancer Drug Screen. Data for the sgs1 mgt1 strain (AID 161);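 also: 0% = growth of cultures given vehicle only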; conditions: S. cerevisiae sgs1 mgt1 strain, hits give high values
How it was run: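 Compounds are added to genetically altered yeast, and growth is compared with cultures given vehicle alone to give percent inhibition.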

[4] = NCI Yeast Anticancer Drug Screen. Data for the cln2 rad14 strain (AID 165);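 also: 0% = growth equal to vehicle treated cultures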; conditions: S. cerevisiae cln2 rad14 strain, hits give high values
How it was run: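 Readout is yeast growth inhibition versus vehicle-treated controls, using a strain with cln2 and rad14 alterations exposed to compound.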

[5] = NCI Yeast Anticancer Drug Screen. Data for the bub3 strain (AID 167); conditions: S. cerevisiae bub3 mutant strain, hits give high values
How it was run: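 Mutant yeast screening strain plus compound; vehicle-treated cultures serve as the 0% inhibition reference.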

[6] = NCI Yeast Anticancer Drug Screen. Data for the mlh1 rad18 strain (AID 175); conditions: S. cerevisiae mlh1 rad18 strain growth inhibition, hits give high values
How it was run: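 Genetically defined yeast (DNA repair-deficient) exposed to compounds; growth inhibition determined relative to vehicle.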

[7] = at 5.0 µM (retest, dose inferred, filed as 0.5)
[8] = at 50.0 µM (retest, dose inferred, filed as 5.0)

SMILES	growth inhibition [1, 7]	growth inhibition [1, 8]	growth inhibition ([1]; at 50.0 µM)	growth inhibition [2, 7]	growth inhibition [2, 8]	growth inhibition ([2]; at 50.0 µM)	growth inhibition [3, 7]	growth inhibition [3, 8]	growth inhibition ([3]; at 50.0 µM)	growth inhibition [4, 7]	growth inhibition [4, 8]	growth inhibition ([4]; at 50.0 µM)	growth inhibition [5, 7]	growth inhibition [5, 8]	growth inhibition ([5]; at 50.0 µM)	growth inhibition [6, 7]	growth inhibition [6, 8]	growth inhibition ([6]; at 50.0 µM)
O=Cc1cc(O)ccc1Br	33%	96% (active)	71.3% (active)	28%	96% (active)	76.8% (active)	37%	97% (active)	91.6% (active)	29%	58%	82.7% (active)	40%	99% (active)	89.3% (active)	32%	98% (active)	79.6% (active)
C=C1C(=O)OC2C1CC1OC2C(C)CCC/C(C)=C\CCC1(C)O (stereo not given)	2%	8%	92.5% (active)	2%	25%	92.8% (active)	2%	34%	94.1% (active)	-6%	-8%	91.8% (active)	-1%	8%	92.4% (active)	1%	20%	92.6% (active)
COC1/C=C/OC2(C)Oc3c(C)c(O)c4c(c3C2=O)C(=O)C=C(NC(=O)/C(C)=C\C=C\C(C)C(OC=O)C(C)C(O)C(C)C(OC(C)=O)C1C)C4=O (stereo not given)	-15%	-4%	47%	1%	3%	53.5%	-12%	29%	52.5%	-5%	3%	79% (active)	-8%	5%	49.6%	11%	27%	55.7%
CCCCCCCCCCCCCCCCCCOP(=O)([O-])OC1CC[N+](C)(C)CC1	93% (active)	99% (active)	90% (active)	98% (active)	99% (active)	92.5% (active)	98% (active)	99% (active)	91% (active)	96% (active)	99% (active)	90.2% (active)	97% (active)	99% (active)	89% (active)	97% (active)	99% (active)	92.5% (active)
Cc1ccc2nc(C[n+]3ccc4ccccc4c3)ccc2c1	-1%	28%	53.5%	-1%	17%	50.2%	-2%	47%	44.4%	-5%	5%	-1.8%	-1%	38%	43%	0%	16%	55.9%
CC1(COc2ccccc2OCC2(C)CO2)CO1 (stereo not given)	5%	4%	12.2%	2%	1%	1.15%	0%	10%	7.75%	2%	4%	70.7% (active)	-2%	-3%	5.6%	7%	36%	5.35%
O=[N+]([O-])c1ccc2c(c1)Cc1cc(O)c(I)cc1-2	3%	91% (active)	97.5% (active)	13%	92% (active)	97.8% (active)	3%	93% (active)	96.7% (active)	-10%	91% (active)	95.2% (active)	-4%	93% (active)	95.8% (active)	-2%	95% (active)	97.2% (active)
O=C1Nc2ccccc2/C1=C\c1ccccn1	41%	76% (active)	68.7%	22%	60%	30.9%	34%	76% (active)	48.7%	32%	38%	9%	26%	68%	56%	49%	86% (active)	51%
O=C(O)/C(=C\c1ccc(F)cc1)c1ccccc1	-3%	-12%	48%	-18%	-9%	64.9%	-4%	-16%	11.9%	29%	11%	38.8%	3%	28%	70.8% (active)	-12%	9%	50.2%
COc1cnn(-c2ccccc2)c(=O)c1SCc1ccc(Cl)c(Cl)c1	-3%	7%	42.5%	-3%	33%	7.95%	1%	62%	71.2% (active)	-6%	23%	49.9%	2%	51%	53%	-4%	25%	37.4%
